Source: PubChem (The Scripps Research Institute Molecular Screening Center)
This excerpt belongs to a sample that is enriched for hits.
TTR transcr act = TTR transcription activation, primary screen; SH-SY5Y TTR promoter Gaussia luciferase, luminescence; 100% = recombinant luciferase protein wells; activation, % at 16.7 µM; hit rate 1.3% among 92,000; AID 1117267;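 active = activation above the mean of all tested compounds plus 3 SD, cut at about 9.5% in these data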;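 also: cells exposed to compounds for one day before reading; 0% = median of all test compound wells on the plate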
TTR inh HuH7 = decreases TTR transcription in HuH7 cells in activator counter-screen; inhibition, % at 16.7 µM; shares compounds with TTR transcr act; HuH7 TTR promoter-Gaussia luciferase reporter, luminescence; hit rate 4% among 1,100; AID 1117279;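 active = average inhibition above the solvent-only control wells' mean plus 3 SD, cut at about 15% in these data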;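 also: 0% = cells with DMSO only and 100% = cells with inhibitor control FD; inhibitors lower well luminescence so higher value means more inhibition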
TTR up confirm = human TTR transcription activation, confirmation; shares compounds with TTR transcr act; SHSY5Y TTR promoter Gaussia luciferase, luminescence; 100% = purified Lucia enzyme wells, no cells; activation, % at 16.7 µM; 1,100 tested, under 10 active;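 active = mean activation above a set limit taken from the earlier primary screen, cut at about 11% in these data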;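 also: 0% = DMSO-treated cells and 100% = recombinant Lucia luciferase without cells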
* marks the source's active call; other numbers are inactive results; ! = not confirmed by another sample.

SMILES	TTR transcr act	others
CCCCNC(=O)COCc1cc(-c2ccc3c(c2)OCO3)on1	-1.1
COC(=O)CN(C#N)c1nc(N(C)C)nc(N(C)C)n1	13.3*	TTR inh HuH7=-8.4;TTR up confirm=3.3
COc1ccccc1N1CCN(C(=O)C(CC(C)C)NC(=O)C2CCCCC2)CC1 (configuration not stated)	21.4*	TTR inh HuH7=-9.7;TTR up confirm=-0.2
Cc1cc([N+](=O)[O-])nn1CC(=O)Nc1ccc(F)cc1	0.8
COc1ccc(Oc2c(Cl)cnn(-c3cc(C)cc(C)c3)c2=O)cc1	2.0
CC12CC3(C)CC(C)(C1)CC(C(=O)NC(=S)N1CCOCC1)(C2)C3	0.1
Cc1cc(C)c(OCC(=O)OCC(=O)NC2CCC(C)CC2)c(C)c1 (configuration not stated)	-0.5
CSc1ccc(CCNC(=O)c2cc(-c3ccccc3)c(N3CCOCC3)s2)cc1	-0.9
CC(NC(=O)CSc1cccc(C(F)(F)F)c1)c1ccccc1 (configuration not stated)	-0.9
CCOC(=O)CSCC(=O)Nc1ccc(S(=O)(=O)N2CCCCC2)cc1	-2.1
CCN(CC)CCNS(=O)(=O)c1ccc2[nH]cc(C(=O)O)c(=O)c2c1	0.3
COc1cc(-c2n[nH]c(=S)n2-c2ccccc2C(F)(F)F)cc(OC)c1OC	9.9*	TTR inh HuH7=-15.7;TTR up confirm=1.4
Cc1ccc(C(=O)O)cc1-c1ccc(/C=C2/NC(=O)N(c3ccccc3)C2=O)o1	-1.2
CCCC1(C(=O)OC)NC(c2ccc(OC)cc2OC)C2C(=O)N(c3cccc(C(C)=O)c3)C(=O)C21 (configuration not stated)	0.2
COc1ccc(Cc2nnc(-c3ccccc3)o2)cc1	-1.2
O=C(NC1CCCCC1)C(c1ccco1)N(Cc1cccs1)C(=O)Cn1nnc2ccccc21 (configuration not stated)	-2.5
CC(Cc1ccccc1)N(C)C(=O)CN1C(=O)c2ccccc2C1=O (configuration not stated)	-0.3
COc1ccc(NC(=O)CCc2c(C)nn(-c3ccc(N4CCOCC4)nn3)c2C)cc1	12.5*	TTR inh HuH7=-6.1;TTR up confirm=1.0
COc1ccc(-n2c(C)cc(C(=O)COC(=O)c3cc(NC(=O)c4cccs4)c(OC)c(OC)c3)c2C)cc1	9.8*	TTR inh HuH7=-12.1;TTR up confirm=-0.3
Cc1csc(SCC(=O)NC23CC4CC(CC(C4)C2)C3)n1	11.3*	TTR inh HuH7=-6.6;TTR up confirm=0.9
CC[C@]12c3[nH]c4ccc(OC)cc4c3CCN1C(=O)C(CC(=O)NC(C)(C)C)C[C@@H]2C(=O)N1CCN(C(=O)c2ccco2)CC1 (some centres not stated)	-1.2
CCCNC(=O)N(C)C[C@@H]1Oc2cc(Br)ccc2S(=O)(=O)N([C@@H](C)CO)C[C@H]1C	3.1
COC(=O)Cc1ccc(NC(=S)NNC(=O)C2CC2)cc1	0.6
C#CCNC(=O)C1=C[C@@H](C2CC2)C[C@@H](OCCCCO)O1	1.4
CC(=O)c1cccc(NC(=O)c2ccc3c(c2)OCO3)c1	-2.1
SMILES	TTR transcr act	others
NC(=O)C1(Nc2ccc(-c3ccc(Br)cc3)cc2)CCCC1	2.6
CCSc1nnc([C@@H]2CCCN2C(=O)OC(C)(C)C)o1	1.2
Cc1ccc(-c2[nH]c(-c3ccc(C(=O)O)cc3)nc2-c2ccccc2)cc1	12.5*	TTR inh HuH7=1.9;TTR up confirm=-0.6
CC(=O)Nc1nc(COc2ccccc2)cs1	-0.8
N/C(=N\OC(=O)c1cccnc1)c1ccc(Cl)cc1Cl	-0.2
C=C(C)CN=CC1(C)CCC(C)=CO1 (configuration not stated)	-1.1
COC(=O)C(CC(=O)CNC(=O)c1ccccc1)NC(=O)c1ccccc1 (configuration not stated)	1.1
COc1ccccc1NC(=O)CCC(=O)O	14.8*	TTR inh HuH7=5.2;TTR up confirm=-0.7
NC(=O)CC(NC(=O)Cc1ccc(Cl)cc1)c1ccc(NC2CCCCCC2)c([N+](=O)[O-])c1 (configuration not stated)	-2.1
CC1CCc2nc3ccccc3c(C(=O)OCC(=O)N(C)C3CCS(=O)(=O)C3)c2C1 (configuration not stated)	0.1
COc1ccc(CNCc2cccc(C)c2)cc1	0.0
O=C(Cc1cc(=O)[nH][nH]1)N/N=C/c1cccc(Cl)c1Cl	22.8*!	TTR inh HuH7=-12.9;TTR up confirm=-0.2
Cc1cnc(NC(=O)CSc2nnc(-c3ccccc3)o2)s1	-1.7
COc1ccc(CNCc2cc(Cl)ccc2O)cc1	10.2*	TTR inh HuH7=2.6;TTR up confirm=-0.3
Nc1nnc(CSCc2ccccc2Cl)s1	-0.2
Cc1ccccc1NCC(=O)N/N=C/c1c[nH]c2ccccc12	-2.4
CC(C)NC(=S)NC(=O)/C=C/c1cccc2ccccc12	16.8*	TTR inh HuH7=-4.3;TTR up confirm=-1.1
CC1(C)Oc2ccc3ccc(=O)oc3c2-c2cn[nH]c21	10.4*	TTR inh HuH7=5.5;TTR up confirm=0.1
CCc1nc2c(OCc3ccc(Cl)cc3)cccn2c1N(C)C(=O)c1ccc2c(c1)OCO2	0.1
Cc1cccc(S(=O)(=O)N2C[C@@H](O)COC[C@@H]3O[C@H](CC(=O)NCCCN4CCOCC4)CC[C@H]32)c1	-0.2
O=C(NNC(=S)NC(=O)c1cccs1)c1cccnc1	-2.1
O=S(=O)(c1ccc2ccccc2c1)N1CCN(S(=O)(=O)c2c(F)cccc2F)CC1	2.9
COc1ccc(CC(=O)Nc2cccc(-c3csc(C)n3)c2)cc1	-0.7
CCN(CC)C(=O)[C@H]1C[C@H](CC(=O)NCCN2CCOCC2)C(=O)N2CCc3c([nH]c4cc(CCC(=O)N(C)C)ccc34)[C@]12C	-1.1
O=C(O)CCc1ccc(-c2cccs2)n1NC(=O)c1ccco1	-3.3
SMILES	TTR transcr act	others
COc1ccc(/C=C/C(=O)OCC(=O)c2ccc3c(c2)NC(=O)CO3)c(OC)c1	0.3
COc1cccc(-c2ccc(C3=CC(=O)CC(C)(C)C3=O)cc2)c1OC	-1.1
O=C(CN(Cc1ccco1)Cc1cccs1)N1CCN(S(=O)(=O)c2cccc(F)c2)CC1	-1.3
CCc1nnc(NC(=O)CSc2nnc(-c3ccccc3O)n2CC)s1	22.1*	TTR inh HuH7=-14.0;TTR up confirm=0.8
CCCCCCCCN1C(=O)[C@@H](CC(=O)N2CCOCC2)C[C@@]2(C(=O)OC)C1=C[C@H](C(C)C)O[C@@H]2C1CC1	-0.4
O=C(NCCc1ccccc1)OCc1cn(-c2c(F)cccc2F)nn1	0.6
COc1ccc(C(=O)NCc2nnc(SCC(=O)NCCc3ccccc3)o2)cc1	1.4
CC(C)COC(=O)N(C)C[C@H]1OCc2cn(nn2)CCCC(=O)N([C@H](C)CO)C[C@@H]1C	-0.1
CCc1nnc(NC(=O)CSc2nnc(-c3cc4ccccc4cc3O)n2CCOC)s1	0.5
CCOc1ccc(CCN2C(=O)C(=O)N([C@@H](Cc3ccccc3)CN3CCC[C@H]3CN3C(=O)C(=O)NC[C@@H]3Cc3ccccc3)C[C@@H]2Cc2ccc(O)cc2)cc1	-3.3
c1ccc2c(c1)nc(NCc1ccc3c(c1)OCO3)n2CCN1CCOCC1	-0.5
COC(=O)[C@]12C[C@H](CC(=O)NCc3cccc(C(F)(F)F)c3)C(=O)N(CCC3=CCCCC3)C1=C[C@H](C1CCCC1)O[C@@H]2C	-0.2
CC(Oc1cccc2cccnc12)C(=O)N/N=C/c1ccc2c(c1)OCO2 (configuration not stated)	12.6*	TTR inh HuH7=-8.2;TTR up confirm=-0.7
Cc1[nH]c2ccccc2c1C(=O)CSc1nc2ncc(Cl)cc2[nH]1	-1.9
